Assay [1] deals with Nuclear respiratory factor 1 (Homo sapiens) (UniProt Q16656). The assay is described as follows: ATG_NRF1_CIS: Attagene CIS-FACTORIAL HepG2 Assay for human Nuclear Respiratory Factor 1 (NRF1) Orphan Gene (AID 2282987). As to conditions: HepG2 NRF1 cis-element reporter, Attagene multiplex; actives raise or lower the signal. The essentials: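 Cells (HepG2, transient MRTU transfection) are exposed to compound for 24 h, then RNA isolated and reporter mRNA amplified and fluorescently labelled. Fragments are separated by capillary electrophoresis; signal change is fitted bidirectionally relative to DMSO.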
Nuclear respiratory factor 1 (Homo sapiens), sequence (Q16656 whole entry, looked up, the tested form may be a part): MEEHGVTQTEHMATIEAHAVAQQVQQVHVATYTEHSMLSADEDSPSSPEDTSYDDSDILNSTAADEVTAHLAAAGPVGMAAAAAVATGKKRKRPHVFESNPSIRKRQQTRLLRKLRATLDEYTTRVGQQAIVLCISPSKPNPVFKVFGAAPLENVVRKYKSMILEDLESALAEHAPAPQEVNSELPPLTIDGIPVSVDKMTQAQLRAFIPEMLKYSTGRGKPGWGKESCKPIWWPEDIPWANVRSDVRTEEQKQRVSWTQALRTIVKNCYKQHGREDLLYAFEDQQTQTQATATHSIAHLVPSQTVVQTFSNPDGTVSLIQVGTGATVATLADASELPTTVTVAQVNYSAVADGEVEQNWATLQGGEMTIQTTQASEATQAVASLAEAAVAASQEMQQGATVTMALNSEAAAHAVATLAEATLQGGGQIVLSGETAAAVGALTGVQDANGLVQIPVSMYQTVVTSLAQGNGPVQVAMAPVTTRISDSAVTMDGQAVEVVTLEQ

Assay [2] is described as follows: ATG_NFI_CIS: Attagene CIS-FACTORIAL HepG2 Assay for human Nuclear Factor I (NFI) (AID 2282989). The settings on record: HepG2 cis-regulatory reporter, NFI response element transcription; actives raise or lower the signal. The essentials:
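HepG2, transient MRTU, 24 h exposure; RNA→cDNA→PCR→FAM label→HpaI→CE fluorescence. Bidirectional fit, DMSO = baseline.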

The target in assay [3] is Myc proto-oncogene protein (Homo sapiens) (UniProt P01106). In words: ATG_Myc_CIS: Attagene CIS-FACTORIAL HepG2 Assay for human Myelocytomatosis (Myc) Proto-Oncogene Transcription Factor (AID 2282990). As to conditions: HepG2, Attagene cis-reporter transcription factor activity; actives raise or lower the signal. The essentials: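 After 24 h chemical treatment of HepG2 cells carrying multiplexed cis-regulated reporter constructs, reporter transcripts quantified by RT-PCR and capillary electrophoresis of fluorescent fragments. Gain or loss fitted against DMSO baseline.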
Myc proto-oncogene protein (Homo sapiens), sequence (P01106 whole entry, looked up, the tested form may be a part): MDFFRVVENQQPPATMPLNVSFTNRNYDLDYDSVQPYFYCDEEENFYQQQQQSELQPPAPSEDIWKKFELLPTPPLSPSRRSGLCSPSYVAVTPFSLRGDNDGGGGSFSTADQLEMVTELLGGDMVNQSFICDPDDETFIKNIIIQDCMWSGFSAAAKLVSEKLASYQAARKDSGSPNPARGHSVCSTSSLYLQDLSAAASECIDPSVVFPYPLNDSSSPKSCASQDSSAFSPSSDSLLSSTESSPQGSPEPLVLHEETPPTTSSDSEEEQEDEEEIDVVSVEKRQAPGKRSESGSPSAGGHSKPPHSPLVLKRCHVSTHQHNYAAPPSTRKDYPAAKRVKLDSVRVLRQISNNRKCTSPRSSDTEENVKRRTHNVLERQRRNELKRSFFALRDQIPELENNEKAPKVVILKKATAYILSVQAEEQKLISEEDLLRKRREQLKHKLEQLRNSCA

Assay [4] can be described thus: ATG_NF_kB_CIS: Attagene CIS-FACTORIAL HepG2 Assay for human Nuclear Factor Kappa B (NF-kB) (AID 2282991). As to conditions: HepG2 Attagene cis-factorial NF-kB reporter mRNA; actives raise or lower the signal. The essentials: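 Measures mRNA induction of an NF-kB-responsive cis-element reporter in HepG2 cells transfected with multiple reporter units, sampled 24 h post-dosing; quantified by fluorescence after RT-PCR and capillary electrophoresis, fitted for activation or inhibition against DMSO.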

Assay [5] can be described thus: ATG_NRF2_ARE_CIS: Attagene CIS-FACTORIAL HepG2 Assay for human Nuclear Factor Erythroid 2 Related Factor 2 (NFR2) response to Antioxidant Response Elements (ARE) (AID 2282992). As to conditions: HepG2 Attagene ARE/NRF2 reporter, transcription factor activity; actives raise or lower the signal. The essentials: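 Endogenous transcription factor activity read out as reporter transcript levels (RT-PCR plus capillary electrophoresis, fluorescence) in transiently transfected HepG2 cells. Measured at 24 h after dosing; gain or loss of signal fitted versus DMSO.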

A short description of assay [6]: ATG_Oct_MLP_CIS: Attagene CIS-FACTORIAL HepG2 Assay for human Octamer-Binding Transcription Factor (Oct) (AID 2282993). The settings on record: HepG2 Attagene cis-factorial Oct reporter, mRNA; actives raise or lower the signal. The essentials:
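Multiplexed cis-reporter assay in human liver HepG2 cells, 24 h incubation. Reporter RNA amplified and labelled, then resolved by capillary electrophoresis; DMSO serves as negative control and baseline.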

Assay [7] has as its target Cellular tumor antigen p53 (Homo sapiens) (UniProt P04637). In words: ATG_p53_CIS: Attagene CIS-FACTORIAL HepG2 Assay for human p53 Transcription Factor (AID 2282994). As to conditions: HepG2 p53 cis-element reporter, Attagene mRNA; actives raise or lower the signal. The essentials: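 Endogenous p53 activity read in transiently transfected HepG2 from a cis-element-driven reporter transcript after 24 h exposure. RNA reverse-transcribed, PCR-amplified, fluorescently labelled and sized by capillary electrophoresis; gain or loss fitted against DMSO baseline.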

Assay [8] is described as follows: BSK_3C_TissueFactor: BioMAP Diversity Plus: 3C Assay for Tissue Factor Biomarker Activity (AID 2282997). The settings on record: BioMAP 3C HUVEC, tissue factor biomarker readout; actives raise or lower the signal. The essentials: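 Readout: Tissue Factor ELISA. Cells: human primary umbilical vein endothelium. Time: 24 h after dosing. Analysis: bidirectional fit, DMSO baseline.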

A short description of assay [9]: BSK_3C_uPAR: BioMAP Diversity Plus: 3C Assay for Urokinase-type plasminogen activator receptor (uPAR) Biomarker Activity (AID 2282998). The settings on record: BioMAP 3C HUVEC, uPAR biomarker ELISA; actives raise or lower the signal. The essentials: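 Dose primary human umbilical vein endothelial cells, incubate 24 h, measure cell-surface uPAR by ELISA, then fit the signal in both directions against the DMSO negative control.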
(ELISA stands for enzyme-linked immunosorbent assay.)

Assay [10] in a line: BSK_3C_VCAM1: BioMAP Diversity Plus: 3C Assay for Vascular cell adhesion molecule 1 (VCAM1) Biomarker Activity (AID 2282999). As to conditions: BioMAP 3C HUVEC, VCAM1 ELISA, cytokine-stimulated; actives raise or lower the signal. The essentials:
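Activity fitted in both directions relative to DMSO, with ELISA measurement of the surface marker on primary HUVEC (3C) at 24 h post-treatment; parallel SRB staining (0.1% SRB, TCA-fixed, 560 nm) flagged overt cytotoxicity.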

The target in assay [11] is human Retinoic Acid Receptor beta (RARb), RARB (gene 5915) (UniProt P10826). The assay is described as follows: ATG_RARb_TRANS: Attagene TRANS-FACTORIAL HepG2 Assay for human Retinoic Acid Receptor beta (AID 2283004; active means hit-call score of the fitted dose curve at least 0.9, where 1 is the maximum). The essentials:
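HepG2 cells transiently transfected with multiplexed GAL4-UAS reporter units expressing chimeric NR–Gal4 fusions; 24 h compound exposure. Reporter mRNA quantified by RT-PCR, 6-FAM labelling, HpaI digestion and capillary electrophoresis; gain-of-signal fitted against DMSO baseline.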

Assay [12] has as its target Retinoic acid receptor alpha (Homo sapiens) (UniProt P10276). In words: ATG_RARa_TRANS: Attagene TRANS-FACTORIAL HepG2 Assay for human Retinoic Acid Receptor alpha (RARa) (AID 2283005; active means hit-call score of the fitted dose curve at least 0.9, where 1 is the maximum). The essentials:
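Reporter transcripts, measured by RT-PCR with fluorescent labeling and capillary electrophoresis after 24 h dosing, reflect activity of an exogenous human RARa–GAL4 fusion in transiently transfected HepG2. Fitted for increase relative to DMSO.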

Assay [13] in a line: BSK_3C_Proliferation: Cell Proliferation Assessment in the BioMAP Diversity Plus: 3C Assay (AID 2283006).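 On AC50: potency may reflect either rise or fall in cell number versus DMSO.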 The settings on record: primary human endothelial cells (HUVEC). The essentials: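 HUVEC, sub-confluent; 48 h chemical exposure; 10% TCA fix, 0.1% SRB stain, A560 total protein. Gain or loss of signal fitted both directions vs DMSO control.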
The target of assay [14] is Nuclear receptor subfamily 1 group I member 2 (Homo sapiens) (UniProt O75469). The assay is described as follows: ATG_PXR_TRANS: Attagene TRANS-FACTORIAL HepG2 Assay for human Pregnane X Receptor (PXR) (AID 2283008; active means hit-call score of the fitted dose curve at least 0.9, where 1 is the maximum). The essentials:
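Transactivation by exogenous PXR–GAL4 fusion measured as reporter transcript induction after 24 h compound treatment of transfected human HepG2 cells. Read-out via RT-PCR and capillary electrophoresis of labelled fragments, fitted upward relative to DMSO.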

Assay [15] has as its target human Peroxisome Proliferator-activated Receptor delta (PPARd), PPARD (gene 5467) (UniProt Q03181). The assay is described as follows: ATG_PPARd_TRANS: Attagene TRANS-FACTORIAL HepG2 Assay for human Peroxisome Proliferator-activated Receptor delta (PPARd) (AID 2283002; active means hit-call score of the fitted dose curve at least 0.9, where 1 is the maximum). The essentials:
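Read-out is induced reporter mRNA, quantified by RT-PCR with fluorescent labelling and capillary electrophoresis after 24 h dosing. Cells are HepG2 transiently carrying multiple GAL4-UAS reporter units driven by exogenous NR-GAL4 chimeras; DMSO serves as baseline.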

Read-out in assay [16]: Intercellular Adhesion Molecule 1 (ICAM1), ICAM1 (gene 3383)
The assay is described as follows: BSK_3C_ICAM1: BioMAP Diversity Plus: 3C Assay for Intercellular Adhesion Molecule 1 (ICAM1) Biomarker Activity (AID 2283003). As to conditions: primary human endothelial cells (HUVEC); actives raise or lower the signal. The essentials:
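ELISA read-out of ICAM-1; HUVEC (primary human), 3C system, 24 h post-dosing; bidirectional fit vs DMSO baseline.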

Assay [17] addresses Peroxisome proliferator-activated receptor gamma (Homo sapiens) (UniProt P37231). The assay is described as follows: ATG_PPARg_TRANS: Attagene TRANS-FACTORIAL HepG2 Assay for human Peroxisome Proliferator-activated Receptor-gamma (PPARg) (AID 2283007; active means hit-call score of the fitted dose curve at least 0.9, where 1 is the maximum). The essentials:
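Gain-of-signal endpoint relative to DMSO, derived from reporter mRNA levels quantified by RT-PCR and capillary electrophoresis. Cells were HepG2 transiently expressing a chimeric NR-Gal4 construct with GAL4-UAS reporters, exposed to chemicals for 24 h.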

Assay [18] addresses human Peroxisome Proliferator-activated Receptor alpha (PPARa), PPARA (gene 5465) (UniProt Q07869). In words: ATG_PPARa_TRANS: Attagene TRANS-FACTORIAL HepG2 Assay for human Peroxisome Proliferator-activated Receptor alpha (PPARa) (AID 2283001; active means hit-call score of the fitted dose curve at least 0.9, where 1 is the maximum;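 on AC50: potency for gain of reporter signal over DMSO so agonist or activator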). The essentials:
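Transfected HepG2 cells treated with test chemical for 24 h. RNA isolated, reverse-transcribed with oligo(dT), PCR-amplified, FAM-labelled and HpaI-digested. Fragments sized by capillary electrophoresis; gain-of-signal fit relative to DMSO.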

Assay [19] in a line: BSK_4H_Eotaxin3: BioMAP Diversity Plus: 4H Assay for Eotaxin 3 Biomarker Activity (AID 2283000). As to conditions: primary human endothelial cells (HUVEC); actives raise or lower the signal. The essentials:
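HUVEC, 24 h post-dose, ELISA for Eotaxin-3/CCL26. Gain or loss of signal fitted bidirectionally vs DMSO baseline.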

Records with an inconclusive call do not appear. Activity calls are given as the source filed them. How the source made its calls, unless noted: active means hit-call score of the fitted dose curve at least 0.9, where 1 is the maximum; inactive means score below 0.9.

human Retinoic Acid Receptor beta (RARb), RARB (gene 5915), sequence (P10826 whole entry, looked up, the tested form may be a part): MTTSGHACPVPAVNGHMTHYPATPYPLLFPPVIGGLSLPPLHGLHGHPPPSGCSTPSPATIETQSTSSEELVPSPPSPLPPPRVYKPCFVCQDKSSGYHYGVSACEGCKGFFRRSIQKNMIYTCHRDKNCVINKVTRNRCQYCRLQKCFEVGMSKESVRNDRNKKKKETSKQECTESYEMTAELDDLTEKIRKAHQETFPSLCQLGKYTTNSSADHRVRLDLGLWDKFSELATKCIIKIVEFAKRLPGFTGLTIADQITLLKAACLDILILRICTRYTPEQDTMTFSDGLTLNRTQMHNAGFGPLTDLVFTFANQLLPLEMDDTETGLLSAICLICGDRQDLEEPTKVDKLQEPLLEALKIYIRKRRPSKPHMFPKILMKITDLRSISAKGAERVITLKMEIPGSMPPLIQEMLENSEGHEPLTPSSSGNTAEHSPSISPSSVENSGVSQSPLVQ
Cellular tumor antigen p53 (Homo sapiens), sequence (P04637 whole entry, looked up): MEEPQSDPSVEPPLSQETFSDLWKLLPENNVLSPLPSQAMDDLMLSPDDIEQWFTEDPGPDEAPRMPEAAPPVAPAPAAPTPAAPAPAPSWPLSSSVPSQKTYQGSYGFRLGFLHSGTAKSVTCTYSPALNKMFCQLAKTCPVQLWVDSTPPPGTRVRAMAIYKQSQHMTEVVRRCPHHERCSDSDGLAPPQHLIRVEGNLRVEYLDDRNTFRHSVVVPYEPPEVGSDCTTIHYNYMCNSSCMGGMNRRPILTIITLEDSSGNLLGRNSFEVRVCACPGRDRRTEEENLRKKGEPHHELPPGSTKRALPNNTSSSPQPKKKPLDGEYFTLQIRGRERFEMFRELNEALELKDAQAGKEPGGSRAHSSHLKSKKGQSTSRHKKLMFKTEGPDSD
human Peroxisome Proliferator-activated Receptor alpha (PPARa), PPARA (gene 5465), sequence (Q07869 whole entry, looked up, the tested form may be a part): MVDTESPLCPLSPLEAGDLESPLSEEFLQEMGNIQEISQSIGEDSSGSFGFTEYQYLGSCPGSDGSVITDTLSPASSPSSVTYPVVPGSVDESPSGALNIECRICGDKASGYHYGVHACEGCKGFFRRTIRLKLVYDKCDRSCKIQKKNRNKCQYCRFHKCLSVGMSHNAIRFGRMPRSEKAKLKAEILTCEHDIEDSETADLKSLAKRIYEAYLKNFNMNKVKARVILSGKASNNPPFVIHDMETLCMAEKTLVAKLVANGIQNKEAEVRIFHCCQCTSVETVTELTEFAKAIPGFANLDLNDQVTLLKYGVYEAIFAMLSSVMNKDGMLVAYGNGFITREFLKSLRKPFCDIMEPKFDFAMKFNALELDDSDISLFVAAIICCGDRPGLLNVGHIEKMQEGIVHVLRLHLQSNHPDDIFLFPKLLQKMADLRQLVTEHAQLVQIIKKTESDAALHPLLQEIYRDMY
human Peroxisome Proliferator-activated Receptor delta (PPARd), PPARD (gene 5467), sequence (Q03181 whole entry, looked up, the tested form may be a part): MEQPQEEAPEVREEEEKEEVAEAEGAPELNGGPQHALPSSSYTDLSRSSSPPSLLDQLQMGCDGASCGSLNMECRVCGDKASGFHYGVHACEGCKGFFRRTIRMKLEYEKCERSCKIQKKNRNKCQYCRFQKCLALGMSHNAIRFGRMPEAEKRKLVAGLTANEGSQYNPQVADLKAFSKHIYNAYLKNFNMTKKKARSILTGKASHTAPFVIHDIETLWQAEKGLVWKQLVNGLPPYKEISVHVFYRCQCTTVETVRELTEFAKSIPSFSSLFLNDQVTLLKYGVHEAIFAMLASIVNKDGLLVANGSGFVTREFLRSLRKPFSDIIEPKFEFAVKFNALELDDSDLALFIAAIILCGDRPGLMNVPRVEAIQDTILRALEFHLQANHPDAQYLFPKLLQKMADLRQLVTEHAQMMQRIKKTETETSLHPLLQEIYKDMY
Retinoic acid receptor alpha (Homo sapiens), sequence (P10276 whole entry, looked up, the tested form may be a part): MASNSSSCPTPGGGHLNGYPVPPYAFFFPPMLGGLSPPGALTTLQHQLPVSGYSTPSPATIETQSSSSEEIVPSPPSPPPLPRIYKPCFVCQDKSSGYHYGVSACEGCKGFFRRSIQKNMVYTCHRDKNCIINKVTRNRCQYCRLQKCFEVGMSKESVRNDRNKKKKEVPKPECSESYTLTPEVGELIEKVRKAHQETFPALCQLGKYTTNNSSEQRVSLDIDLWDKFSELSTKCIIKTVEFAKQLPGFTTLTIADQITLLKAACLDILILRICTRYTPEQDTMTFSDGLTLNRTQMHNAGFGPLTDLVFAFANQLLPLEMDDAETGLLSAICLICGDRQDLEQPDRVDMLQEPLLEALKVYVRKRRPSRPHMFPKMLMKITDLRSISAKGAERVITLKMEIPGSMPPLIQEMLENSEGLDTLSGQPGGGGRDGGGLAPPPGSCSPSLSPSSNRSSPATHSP
Nuclear receptor subfamily 1 group I member 2 (Homo sapiens), sequence (O75469 whole entry, looked up, the tested form may be a part): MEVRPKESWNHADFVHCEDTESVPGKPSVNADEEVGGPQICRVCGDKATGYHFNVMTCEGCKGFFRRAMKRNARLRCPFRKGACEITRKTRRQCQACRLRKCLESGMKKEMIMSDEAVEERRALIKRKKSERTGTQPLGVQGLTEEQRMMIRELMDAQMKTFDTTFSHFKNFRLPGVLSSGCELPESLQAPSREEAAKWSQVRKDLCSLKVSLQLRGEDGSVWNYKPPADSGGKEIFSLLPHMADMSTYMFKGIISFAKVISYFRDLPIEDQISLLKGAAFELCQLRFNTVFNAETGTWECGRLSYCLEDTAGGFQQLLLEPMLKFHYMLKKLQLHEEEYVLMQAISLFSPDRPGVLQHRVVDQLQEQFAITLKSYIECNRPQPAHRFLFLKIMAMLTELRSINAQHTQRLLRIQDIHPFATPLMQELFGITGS
Peroxisome proliferator-activated receptor gamma (Homo sapiens), sequence (P37231 whole entry, looked up, the tested form may be a part): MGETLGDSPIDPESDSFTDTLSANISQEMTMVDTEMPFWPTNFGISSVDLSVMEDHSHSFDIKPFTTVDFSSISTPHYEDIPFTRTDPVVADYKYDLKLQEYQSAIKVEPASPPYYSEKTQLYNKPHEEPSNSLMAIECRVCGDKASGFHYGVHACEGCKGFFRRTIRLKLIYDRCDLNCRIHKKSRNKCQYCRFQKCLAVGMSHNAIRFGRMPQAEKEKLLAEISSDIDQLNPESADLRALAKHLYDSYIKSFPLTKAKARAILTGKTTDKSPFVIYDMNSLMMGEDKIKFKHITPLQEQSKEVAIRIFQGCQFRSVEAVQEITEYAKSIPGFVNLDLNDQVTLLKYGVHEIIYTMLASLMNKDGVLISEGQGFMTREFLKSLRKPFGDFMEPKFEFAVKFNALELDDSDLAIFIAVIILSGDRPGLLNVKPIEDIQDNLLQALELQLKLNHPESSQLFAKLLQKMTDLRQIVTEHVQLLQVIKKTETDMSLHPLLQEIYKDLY

For `O=[N+]([O-])c1ccc2c3c(cccc13)CC2`, the compound was classed as inactive in assay [1], in assay [2], in assay [3], in [4], in [6] and in assay [7]. Besides, the outcome in [8], in [10], in assay [11], in assay [12] and in assay [13] was inactive. Further, the AC50 (as a rule, the midpoint of the concentration-response curve, whichever way the signal moves) in [5] is 6.63 µM (active); in assay [9] it was 20 µM (active); in [14], 2.41 µM (active).
Take `CCOP(=S)(OCC)Oc1nc(Cl)c(Cl)cc1Cl`: the outcome in [1], in assay [3], in assay [4], in assay [7], in assay [8] and in assay [15] was inactive. In addition, the outcome in assay [16] was inactive. In addition, the AC50 was 69.6 µM (active) in assay [2]; 33.4 µM (active) in assay [5]; 117 µM (active) in assay [6]; 33.5 µM (active) in [9]; 25.8 µM (active) in assay [10]; 20 µM (active) in assay [13]. In addition, the concentration at half-maximal activity (AC50) in assay [14] was 5.64 µM (active).
`COC(=O)c1sccc1S(=O)(=O)NC(=O)Nc1nc(C)nc(OC)n1`: the compound was classed as inactive in assay [1], in [2], in assay [3], in assay [4], in assay [5] and in [6]. The outcome in assay [7], in assay [8], in assay [9], in assay [10], in [15] and in assay [16] was inactive. The outcome in assay [13] and in assay [14] was inactive.
As to `N#Cc1ccccn1`, the compound was classed as inactive in assay [1], in [2], in [3], in assay [4], in assay [5] and in [6]. The result in assay [7] was inactive.
`O=[N+]([O-])c1ccc(O)c([N+](=O)[O-])c1`: the compound was classed as inactive in [1], in [2], in assay [3], in assay [4], in assay [5] and in [6]. The outcome in assay [7], in assay [8], in [9], in assay [10], in assay [11] and in assay [12] was inactive. Also, the outcome in [13] and in [17] was inactive.
Take `N#CCCO`: the call in [1], in assay [2], in assay [3], in assay [4], in assay [5] and in [6] was inactive. Further, the outcome in assay [7] and in assay [18] was inactive.
For the compound `CCN1CCC2(CC1)COc1cc3c(cc12)N(C(=O)c1ccc(-c2ccc(-c4nnc(C)o4)cc2C)cc1)CC3`, the outcome in [1], in assay [2], in assay [3], in assay [4], in assay [6] and in assay [7] was inactive. For the same compound, the compound was classed as inactive in [18], in assay [15], in [11], in assay [12] and in assay [14]. The AC50 is 5.17 µM (active) in assay [5]; 13.2 µM (active) in [8]; 9.27 µM (active) in assay [9]; 26.9 µM (active) in assay [10]; 24.1 µM (active) in [19]; 29.2 µM (active) in assay [16]. In addition, the AC50 in assay [13] is 5.23 µM (active).
`NC(=O)O`: the compound was classed as inactive in assay [1], in [2], in assay [3], in assay [4], in [5] and in assay [6]. In addition, the result in assay [7], in [8], in [9], in assay [10], in assay [18] and in assay [13] was inactive. The call in assay [14] was inactive.
In the case of `CCC(C)(C)c1ccc(O)c(C(C)(C)CC)c1`, the result in assay [1], in assay [2], in assay [3], in assay [4], in assay [6] and in assay [7] was inactive. Moreover, the compound was classed as inactive in [11] and in [12]. For the same compound, the AC50 in [5] was 11.1 µM (active); in assay [8], 12 µM (active); in [9], 8.8 µM (active); in [10], 11.5 µM (active); in assay [19] it was 11.1 µM (active); in assay [18], 55.2 µM (active). Besides, the AC50 in [15] is 52 µM (active); in [13], 8.85 µM (active); in assay [17], 33.4 µM (active); in assay [14], 12.6 µM (active).

The values above are taken from PubChem BioAssay (EPA / NIEHS).
